The record followed here is PubChem BioAssay (NCI).

This is part of a sample that, as a whole, favours compounds with a hit. Of some 83,000 tested, about 20% had one in any assay.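 Cell lines were cultured in 96-well plates, exposed to a single compound concentration, and assessed for percent growth 48 hours later.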 Unmarked numbers belong to inactive results. The source made the active and inactive calls. Rule for the calls: active = growth percent below 10; inactive = the rest.

Common to all, as to test: NCI-60 one-dose screen, 48 h (100 = growth as untreated, 0 = no growth, -100 = all killed)
In assay [1] the test system is SK-MEL-2 melanoma. The note with it: 10 µM unless noted.
In assay [2] the test system is EKVX NSCLC. Particulars: 10 µM unless noted.
In assay [3] the test system is SN12C renal. The note with it: 10 µM unless noted.
Assay [4] relates to UO-31 renal. The note with it: 10 µM unless noted.
Assay [5] deals with TK-10 renal. Particulars: 10 µM unless noted.
Assay [6] has as its system ACHN renal. The note with it: 10 µM unless noted.
The subject of assay [7] is CAKI-1 renal. Particulars: 10 µM unless noted.
In assay [8] the test system is A498 renal. Particulars: 10 µM.
Assay [9] deals with HL-60(TB) leukemia. The note with it: 10 µM unless noted.
The subject of assay [10] is CCRF-CEM leukemia. The note with it: 10 µM unless noted.
For assay [11], the system named is MOLT-4 leukemia. The note with it: 10 µM unless noted.
In assay [12] the test system is SR leukemia. The note with it: 10 µM unless noted.
Assay [13] relates to RPMI-8226 leukemia. The note with it: 10 µM unless noted.
Assay [14] has as its system OVCAR-8 ovarian. The note with it: 10 µM unless noted.
The test system of assay [15] is OVCAR-5 ovarian. Particulars: 10 µM unless noted.
For assay [16], the system named is OVCAR-4 ovarian. Particulars: 10 µM unless noted.
For assay [17], the system named is SK-OV-3 ovarian. Particulars: 10 µM unless noted.
Assay [18] has as its system IGROV1 ovarian. The note with it: 10 µM unless noted.
Assay [19] deals with OVCAR-3 ovarian. Particulars: 10 µM unless noted.
The subject of assay [20] is HS 578T breast. Particulars: 10 µM unless noted.

On to `CC1CCCC(C[N+](C)(C)C)C1=O` (stereo not given), for which the growth in assay [1] is 117%; in [2] it was 110%; in assay [3], 92.5%; in [4] it was 73.5%; in assay [5], 106%; in [6] it was 97.5%. Further, the growth is 103% in assay [7]; 101% in [8]; 104% in assay [9]; 95.2% in assay [10]; 75.7% in assay [11]; 86.8% in assay [12]. In addition, the growth in assay [13] is 105%; in assay [14] it was 108%; in assay [15], 104%; in assay [16] it was 93.1%; in assay [17], 110%; in assay [18], 92.3%. Further, the growth is 121% in [19] and 111% in assay [20].
In the case of `Clc1ccc(CO/N=C(\Cn2ccnc2)c2ccc(Cl)cc2Cl)c(Cl)c1`, the growth in assay [1] is -48% (active); in assay [2], 6.63% (active); in assay [3], 2.12% (active); in assay [4] it was -3% (active); in [5], -1.82% (active); in [6] it was 6.26% (active). In addition, the growth in [7] is 1.17% (active); in assay [8] it was -5.95% (active); in [9], -23% (active); in assay [10], -13.1% (active); in assay [11], -4.84% (active); in assay [12], -13.7% (active). For the same compound, the growth in [13] was -3.32% (active); in assay [14] it was 9.94% (active); in assay [15] it was 15.8%; in assay [16] it was 20.7%; in [17], 101%; in assay [18], 6.54% (active). Moreover, the values for the growth in assay [19] and in assay [20] were -60.1% (active) and -4.93% (active), respectively.
With `CN(C)CCCOc1ccc2c(c1)c(C(=O)C(=O)NCCO)cn2Cc1ccccc1`, the growth was 114% in assay [1]; 102% in assay [2]; 104% in assay [3]; 84% in [4]; 116% in assay [5]; 99.2% in assay [6]. In addition, the growth was 90.5% in assay [7]; 59.8% in assay [8]; 106% in assay [9]; 102% in assay [10]; 111% in assay [11]; 115% in assay [12]. For the same compound, the growth was 106% in [13]; 98.1% in [14]; 108% in assay [15]; 105% in assay [16]; 110% in assay [17]; 99.6% in assay [18]. The growth is 108% in assay [19] and 99.6% in assay [20].
Turning to `Nc1cc2nc3ccccc3nc2cc1N`, the growth in assay [1] is 107%; in assay [2], 84.8%; in [3], 80.5%; in [4], 74.2%; in assay [5], 110%; in assay [6], 99.2%. For the same compound, the growth in assay [7] was 101%; in assay [8], 78.3%; in assay [9] it was 87.5%; in assay [10] it was 94%; in assay [11], 91.1%; in [12] it was 82.4%. In addition, the growth is 80% in [13]; 83% in assay [14]; 99.9% in assay [15]; 84% in assay [16]; 82.3% in [17]; 96% in [18]. The values for the growth in [19] and in [20] were 92.1% and 76.8%, respectively.
Take `Cc1ccccc1NC(=NCCCN1CC1)Nc1ccccc1C`: the growth in [1] was 114%; in assay [2] it was 96.8%; in [3], 92.1%; in assay [4], 73.3%; in assay [5], 99.7%; in [6], 90.1%. Further, the growth in assay [7] was 77.5%; in [8] it was 91.7%; in assay [9], 95.9%; in assay [10], 89.7%; in assay [11], 70.8%; in assay [12], 69.7%. For the same compound, the growth in assay [13] is 95.2%; in assay [14], 82.6%; in assay [15], 123%; in assay [16] it was 88.9%; in [17] it was 79.9%; in assay [18], 82%. Further, the growth was 90.4% in assay [19] and 97.4% in [20].
As to `O=C(O)C(Cl)(Cl)C(F)(F)F`, the growth is 105% in assay [1]; 105% in assay [2]; 104% in [3]; 93.5% in assay [4]; 98.3% in assay [5]; 107% in [6]. Also, the growth was 95% in assay [7]; 95.1% in [8]; 110% in [9]; 100% in assay [10]; 112% in [11]; 122% in assay [12]. The growth in assay [13] is 108%; in assay [14], 112%; in assay [15] it was 103%; in [16], 104%; in assay [17], 110%; in [18] it was 104%. The figures for the growth in assay [19] and in assay [20] were 101% and 95.9%, respectively.
Take `O=C(N/N=C\c1ccc(N(CCCl)CCCl)cc1Cl)c1cccnc1`: the growth in [1] is 27.2%; in assay [2], 103%; in assay [3] it was 79.2%; in assay [4], 88%; in assay [5], 6.39% (active); in [6], 98.5%. The growth is 69.3% in assay [7]; -93.6% (active) in assay [8]; 91.8% in assay [9]; 74.8% in assay [10]; 87.5% in assay [11]; 99.5% in assay [12]. The growth in assay [13] is 82.4%; in assay [14], 96%; in [15], -3.04% (active); in assay [16], 53.7%; in assay [17], 95.3%; in assay [18], 37%. The growth in assay [19] was 57.6%; in assay [20] it was 119%.
For the compound `CC(=O)OC1CCC2(C)C(CCC3C2CC(=O)C2(C)C3CC(Sc3ccc(N(CCCl)CCCl)cc3)C2C(C)=O)C1` (stereo not given), the growth in [1] is 93.3%; in [2] it was 115%; in assay [3], 87.3%; in assay [4] it was 77.6%; in [5], 92.6%; in assay [6] it was 72.3%. Also, the growth is 68% in [7]; 103% in assay [8]; 79.3% in assay [9]; 63.1% in [10]; 77.3% in assay [11]; 51.5% in assay [12]. In addition, the growth in assay [13] is 49%; in assay [14], 84.1%; in [15] it was 95.6%; in assay [16], 84.4%; in [17], 113%; in assay [18], 116%. For the same compound, the growth in assay [19] was 99.6%; in assay [20], 110%.
